Sampled rows, rich in hits. Any-hit rate of the full collection: about 21%.
Pf growth 48h: P. falciparum growth inhibition at 48 hours (one generation); P. falciparum luciferase growth in erythrocytes, 48 h; Potency, µM (titrated, usually from 28.7 µM), for the others: top-dose activity change, negative = inhibition, usual class: inhibitors; 310,000 compounds, 5.9% hits; further: potency means the concentration at half of the fitted maximal effect; on the % scale 0 is the no-effect control and ±100 the full control effect
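Parasite viability was followed by luminescence of a genomically integrated firefly luciferase. Cultures held 0.1% parasitemia at 2% hematocrit (final), incubated under 5% CO2 at 37 C.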
Pf growth 96h: P. falciparum growth inhibition at 96 hour, primary screen for plastid delayed-death inhibitors; Potency, µM (series often up to 28.7 µM), inactives show top-dose activity change, negative = inhibition, hits mostly inhibitors; AID 504834; P. falciparum luciferase reporter growth, 96 h; 320,000 compounds, 6.9% hits; further: potency means the concentration at half of the fitted maximal effect; on the % scale 0 is the no-effect control and ±100 the full control effect
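Infected RBCs, 2% Hct / 0.05% parasitemia final; luciferase-reporter P. falciparum; cpd 96 h, 37 C, 5% CO2; luciferase detection reagent; luminescence.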
AMA1 RON2 block: AMA1-RON2 (P. falciparum) interaction inhibition; Potency, µM (doses to about 58.2 µM), without a hit: top-dose activity change, negative = inhibition, most hits filed as inhibitors; 360,000 compounds, 0.2% hits; AlphaScreen AMA1-biotinylated RON2 peptide binding;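 further: potency means the concentration at half of the fitted maximal effect; 0% = vehicle wells and -100% = peptide control; nearly all actives have a fitted effect of over 45% in size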
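AMA1 (3D7) with his tag at 25 nM final met compounds first, then biotinylated RON2 peptide at 25 nM; detection used donor plus acceptor beads, 10 µg/mL apiece, read by AlphaScreen after 30 min at room temperature.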
Shiga inhibitor: blocks Shiga toxin action in Vero cells; inhibition, % at 38.7 µM; Vero cells, Shiga toxin protein synthesis inhibition reporter; 290,000 compounds, 9.2% hits; in the data active means inhibition mostly above about 28%, no sharp cut-off; inactive means mostly below about 43%; further: 0% is about no effect
Cycloheximide cs: counter-screen for Shiga toxin inhibitors: cycloheximide protein synthesis inhibition; cell reporter, cycloheximide protein synthesis inhibition counterscreen; AID 2314; 300,000 compounds, 12% hits; max response, %; in the data active means max response mostly above about 13%, no sharp cut-off; inactive means mostly below about 14%; further: read at 38.3 µM for the half of the compounds with a filed dose; 0% is about no effect
HCV inhibitor: blocks hepatitis C virus | 340,000 compounds, 3.4% hits | Potency, µM (titrated, usually from 41.8 µM), without a hit: at the top dose activity change, negative = inhibition, hits mostly inhibitors | Huh7.5.1 HCVcc-Cre infection, luciferase reporter, 44 h; further: potency means the concentration at half of the fitted maximal effect; on the % scale 0 is the no-effect control and ±100 the full control effect
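Infectious HCV cell culture screen: compound-treated cells (1,000/well, pre-plated 4 h) are infected with HCVcc-Cre at roughly 0.5 moi and grown 44 h. Infection is quantified by luciferase signal after 15 min substrate incubation at room temperature.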
* = called active by the depositor; ? = inconclusive; . = not tested or not shown; [ ] = remark or other dose. Unless noted, the call rests on the fitted dose curve; in most records, active means well fitted curve in the direction sought with a large enough effect; inconclusive means small, poorly fitted or top-dose-only effect, or another doubt; inactive means no such curve, though single readings can be large; an effect the other way counts as inactive or inconclusive.

SMILES	Pf growth 48h	Pf growth 96h	AMA1 RON2 block	Shiga inhibitor	Cycloheximide cs	HCV inhibitor
c1ccc(-c2nnc(N3CCN(c4ccccn4)CC3)c3ccccc23)cc1	7.4µM*	.	11%	-2	8	14µM*
OC(c1ccccc1)(c1nc(-c2ccc3c(c2)OCO3)cs1)C(F)(F)F (centres undefined)	.	.	-12%	.	.	.
Cc1ccc(S(=O)(=O)N[C@H](C(=O)OCC(=O)NC(=O)C2CCCCC2)C(C)C)cc1	.	.	3%	.	.	35%
COc1cccc(Oc2ccc(C(F)(F)F)cc2NC(=O)CCc2nc3ccccc3c(=O)[nH]2)c1	5.9µM*	1.7µM*	-1%	55*	43*	?
CNS(=O)(=O)c1cnccc1N1CCN(c2cccc(C(F)(F)F)c2)CC1	?	15µM*	9%	-13	-4	0%
CC(=O)Nc1cccc(OCCCNS(=O)(=O)c2ccc(F)cc2)c1	-2%	12%	-11%	9	-2	-21%
O=C(Nc1ccccc1)N1CC=C(c2ccc(F)cc2)CC1	10µM*	.	2%	95*	52*	?
COc1cccc(C(=O)NCCS(=O)(=O)N2CCC(C)CC2)c1	12%	0%	13%	.	.	32%
CC(=C/c1ccccc1)/C=N/NC(=O)c1cnccn1	.	29%	13%	51*	30*	9%
Cc1ccc(S(=O)(=O)N2CCC(=O)N(C(COCc3cccc(Cl)c3)C(C)C)CC2)cc1 (centres undefined)	15µM*	10µM*	-6%	-19	-4	-1%[8.37 µM]
N#Cc1ccc(Sc2ccccn2)c([N+](=O)[O-])c1	-8%	20%	1%	2	0	20%
O=[N+]([O-])c1ccc(C[n+]2cccc3ccc4cccnc4c32)cc1	0.26µM*	?	81%	12	-1	?
CCCn1cnc2scc(-c3ccc(C)c(C)c3)c2c1=O	2%	10µM*	14%	-7	-2	-21%
O=C1NC[C@H](Cc2ccc(O)cc2)N(C[C@H]2CCCN2C[C@H](Cc2ccc(O)cc2)N2C[C@H](Cc3ccc(O)cc3)N(CCc3ccccc3)C(=O)C2=O)C1=O	.	.	32µM*	.	.	.
O=C(COC(=O)c1cccnc1Nc1ccccc1F)NC1CC1	12%	41%	-1%[11.6 µM]	28	14*	0%
COc1ccc(N(C)S(=O)(=O)c2cccc(C(=O)N3CCN(c4ccccc4)CC3)c2)cc1	10µM*	?	?	.	.	?
COc1ccc(/C=C/C(=O)OCC(=O)c2cc(C)ccc2C)cc1	.	.	7%	.	.	.
CC(Nc1ccc(Br)cc1)C(=O)N/N=C/c1ccccc1OCc1ccccc1 (centres undefined)	.	-3%	0%	-6	-5	-8%
Cc1cccc(-c2nc3c(c(=O)c4ccccc4n3C)c(=O)n2-c2ccccc2)c1	1.7µM*	1.7µM*	-15%	14	-1	12%
COc1ccc(N=Nc2n(C)c3ccccc3[n+]2C)cc1	0.74µM*	0.52µM*	.	-19	-2	.
Cc1ccc(O)c(C(=O)c2cc(C(=O)NCCC(C)C)c(=O)n(CCC(C)C)c2)c1	?	3.3µM*	10%	14	1	10µM*
Cc1nn(CC(=O)Nc2c(C)n(C)n(-c3ccccc3)c2=O)c(C)c1[N+](=O)[O-]	10%	?	6%	15	-5	26%
CC(C)C(=O)Nc1c(-c2ccccc2)c(=O)c2ccccc2n1C	45%	18%	3%	-5	-4	9%
COCCNC(=O)c1c(NC(=O)c2ccc(Br)o2)n(Cc2ccccc2)c2nc3ccccc3nc12	13µM*	?	12%	2	-2	?
O=C(O)CC1(CC(=O)NCc2cc(F)cc3c2OCOC3)CCCCC1	-15%	?	-8%	15	0	5%
SMILES	Pf growth 48h	Pf growth 96h	AMA1 RON2 block	Shiga inhibitor	Cycloheximide cs	HCV inhibitor
Cc1ccc(CN2C3CCCC2CC(NC(=O)c2ccc(C)cc2)C3)cc1 (centres undefined)	?	-1%	-3%	-6	21	32µM*
N/C(=N\OC(=O)COc1ccc(Cl)cc1Cl)c1ccccn1	202%	42%	52%	48*	35*	-18%
O=C1NC2=C(C(=O)CCC2)C(c2ccccc2[N+](=O)[O-])N1 (centres undefined)	1%	27%	0%	-11	-8	16%
N#Cc1nc(-c2ccc(OCc3ccc(Cl)cc3)cc2)oc1N1CCC(C(N)=O)CC1	.	0%	-6%	-14	-2	?
N=c1n(CCCOc2ccccc2Cl)c2ccccc2n1CC(N)=O	?	?	-19%	15	-3	-16%
CC(O)(c1cccnc1)c1nc(-c2cccc(C(F)(F)F)c2)cs1 (centres undefined)	.	.	10%	.	.	.
Cc1nc(SCC(=O)Nc2ccc(F)cc2)c2oc3ccccc3c2n1	6%	.	2%	-7	-3	-9%
O=C(Nc1ccc2c(c1)OCO2)c1cc2nc(C3CC3)cc(C(F)(F)F)n2n1	11%	0.042µM*	13%	11	12*	-27%
Cn1c(=O)n(C)c2cc(/C=N/n3cnnc3)ccc21	23%	5.9µM*	-7%	8	-1	5%
COc1cccc(CC2(CO)CCCN(C/C=C/c3ccccc3OC)C2)c1 (centres undefined)	?	-6%	-8%	-2	-5	-16%
Cc1cc(NC(=O)COc2cccc(C)c2C)no1	65%	2%	3%	60*	28*	14%
CC(C)n1nnnc1SCC(=O)NCCc1ccccc1	67%	-13%	11%	30	16*	15%
CCc1ccc(CCC(=O)Nc2sc3c(c2C#N)CCCC3)o1	-19%	.	-3%	4	1	4.5µM*
CC(C)C[C@H]1CNC(=O)C(=O)N1CC1CCN(CC2CCC(C)CC2)CC1 (some centres undefined)	.	.	17%	.	.	.
CCN(CC)C(=O)c1ccc(NC(=O)c2cccc(C(F)(F)F)c2)cc1	?	?	5%	15	3	-22%
COc1cc(C(C)=O)ccc1OC(=O)N1CCOCC1	.	.	8%	.	.	.
O=C1NC2=C(C(=O)CCC2)C(c2ccccc2Cl)N1 (centres undefined)	-20%[0.00184 µM]	2.9µM*	0%	-6	-6	11%
COc1ccc2c(c1)cc(C(=O)N[C@H](C(=O)N1CCC(C(=O)O)CC1)C(C)C)n2C	-10%	5%	47%	17	5	12%
O=C(CN1C(=O)NC2(CCCCC2)C1=O)NCC(=O)Nc1ccc(F)c(F)c1	0%	-15%	-14%	.	.	3%
CCCc1nnc(NC(=O)c2cccnc2)s1	10%	19%	1%	15	1	31%
Cc1c(C(=O)NC(=S)Nc2ccc(N3CCOCC3)cc2)cccc1[N+](=O)[O-]	5%	?	2%	43*	9.8*	5%
O=[N+]([O-])c1ccc(C(=S)N2CCCC2)cc1	11%	-5%	-12%	14	7	-6%
COc1ccc(S(=O)(=O)N2CCCC(N(C)CCc3ccccc3)C2)cc1OC (centres undefined)	?	9%	-13%	-1	-2	6%
Cc1ccc(S(=O)(=O)NCC(=O)OCC(=O)NCc2ccc(F)cc2)cc1	-24%	-36%[5.75 µM]	10%	-17	-3	-8%

Bioassay records from PubChem BioAssay.
